Measured values: PubChem BioAssay (Tox21)
Records with an inconclusive call do not appear. Where a call stands in place of a potency, no number is given. A structure can be active in one record and inactive in another. Activity calls are given as the source filed them. Unless noted, calls follow the shape of the dose curve; as a rule, active = well fitted curve in the direction sought with a large enough effect in the repeat runs; inconclusive = weak or mixed curves; inactive = no such curve, though single readings can be large; an effect the other way counts as inactive or inconclusive.

Tests used:
[1] = qHTS RealTime-Glo MT Cell Viability Assay in HepG2 cells - 16 hour (AID 1224885); also: nearly all actives have a fitted effect of over 50% in size
Summary of the method: (§1)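 HepG2 cells were seeded at 600 cells/well together with NanoLuc luciferase and a cell-permeant prosubstrate, preincubated 5 h at 37 C/5% CO2, then pin-dosed with compounds in DMSO. Nonlytic luminescence from viable cells was read at each time point.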

[2] = qHTS RealTime-Glo MT Cell Viability Assay in HEK293 cells - 24 hour (AID 1224886); also: nearly all actives have a fitted effect of over 50% in size; also: potency is read from the fitted curve at half-maximal effect
Summary of the method: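 HEK293 cells were seeded at 600 cells/well together with NanoLuc luciferase and cell-permeant prosubstrate, preincubated 5 h at 37 C/5% CO2, then given compound in DMSO by pintool. Luminescence from viable-cell prosubstrate reduction was read repeatedly over 40 h.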

[3] = qHTS RealTime-Glo MT Cell Viability Assay in HEK293 cells - 8 hour (AID 1224887); also: top concentration of the series differs between compounds; nearly all actives have a fitted effect of over 50% in size
Summary of the method: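 Real-time viability in HEK293: signal arises when living cells convert a prosubstrate for NanoLuc in the medium, so luminescence tracks viable cell number. Compound (23 nL, DMSO) added 5 h post-seeding; kinetic reads at 0–40 h, 37 C.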

[4] = qHTS RealTime-Glo MT Cell Viability Assay in HepG2 cells - 0 hour (AID 1224889); also: nearly all actives have a fitted effect of over 50% in size
Summary of the method: as §1

[5] = A CellTox Green Cytotoxicity Assay to monitor cytotoxicity in HepG2 cells - 8 hour (AID 1224890); also: nearly all actives have a fitted effect of over 45% in size
Summary of the method: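 Cells and non-lytic dye reagent are dispensed together (600 HepG2 cells/well) and incubated 5 h before DMSO compound transfer. Kinetic fluorescence is then recorded in the same wells during 40 h at 37 C.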

[6] = qHTS assay to identify small molecule antagonists of the estrogen receptor alpha (ER-alpha) signaling pathway using the BG1 cell line in the presence of 0.1 nM 17-beta-estradiol - cell viability counter screen (AID 1259241); also: nearly all actives have a fitted effect of over 40% in size
Summary of the method: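 Cells were plated and left 24 hr, compounds in DMSO were pinned in, 17beta-estradiol was added to 0.1 nM final, and after 22 hr CellTiter-Fluor reagent was added for 30 min before fluorescence was read.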

[7] = qHTS assay to identify small molecule antagonists of the androgen receptor (AR) signaling pathway using the MDA cell line in the presence of 0.5 nM R1881 - cell viability counter screen (AID 1259242); also: nearly all actives have a fitted effect of over 45% in size
Summary of the method: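 Steps: plate MDA-kb2 cells, rest 5 hr at 37C without CO2; pin in compounds in DMSO; add R1881 to 0.5 nM final; incubate 16 hr; add CellTiter-Fluor, 30 min; read fluorescence.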

[8] = molecular target: Estrogen receptor (Homo sapiens) (UniProt P03372); assay: qHTS assay to identify small molecule antagonists of the estrogen receptor alpha (ER-alpha) signaling pathway using the BG1 cell line in the presence of 0.1 nM 17-beta-estradiol (AID 1259244); also: nearly all actives have a fitted effect of over 50% in size
Summary of the method: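 Antagonist mode: compounds in DMSO are pinned onto VM7Luc4E2 reporter cells, 0.1 nM final 17beta-estradiol is added, and after 22 h at 37C luciferase luminescence is measured with ONE-Glo.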

[9] = qHTS assay to identify small molecule HDAC inhibitors (AID 1259364); also: potency is read from the fitted curve at half-maximal effect;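 also: wild-type HCT-116 cells with endogenous class I/II HDAC activity; nearly all actives have a fitted effect of over 45% in size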
Summary of the method: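 Cells (HCT-116, wild type) are seeded at 1,500 per well, incubated overnight, treated with compound in DMSO for 2 hr, then developed with HDAC-Glo I/II reagent for 30 min at room temperature.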

[10] = qHTS assay to identify small molecule HDAC inhibitors - cell viability counter screen (AID 1259365)
Summary of the method: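 Counter screen in wild-type HCT-116 cells: compounds dissolved in DMSO are pin-transferred onto overnight-plated cells and left 2hr at 37C. ATP-based CellTiter-Glo luminescence then measures viable cells.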

[11] = qHTS assay to identify small molecule agonists of the sonic hedgehog signaling (Shh) pathway - cell viability counter screen (AID 1259366); also: nearly all actives have a fitted effect of over 50% in size
Summary of the method: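 Cells are plated at 2,000 per well and left 4hr at 37C, 5% CO2 before compound addition. After 23hr of treatment, CellTiter-Fluor reagent is added for 1hr at 37C and fluorescence is measured.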

[12] = qHTS assay to identify small molecule antagonists of the sonic hedgehog signaling (Shh) pathway - cell viability counter screen (AID 1259367); also: nearly all actives have a fitted effect of over 55% in size; also: potency is read from the fitted curve at half-maximal effect
Summary of the method: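 Cytotoxicity was assessed in parallel with Shh reporter activity by measuring live-cell protease fluorescence (CellTiter-Fluor) in NIH/3T3 cells stably carrying Gli1-Luc, treated with compound under conditioned medium stimulation for 23 hr plus 1 hr reagent incubation.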

[13] = qHTS assay to identify small molecule agonists of the sonic hedgehog signaling (Shh) pathway (AID 1259368; calls by dose curve;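 also: NIH/3T3-derived 3T3Gli1-Luc cells carrying a stable Gli1-driven firefly luciferase reporter; series mostly up to about 92 µM; nearly all actives have a fitted effect of over 15% in size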)
Summary of the method: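 Cells of a mouse NIH/3T3 clone stably expressing luciferase under the Gli1 transcriptional response element are exposed to test chemicals for 24 hr at 37 C. Pathway activation is detected as a rise in luminescence.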

[14] = qHTS assay to identify small molecule antagonists of the sonic hedgehog signaling (Shh) pathway (AID 1259369; calls by dose curve; also: nearly all actives have a fitted effect of over 45% in size; also: potency is read from the fitted curve at half-maximal effect)
Summary of the method: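 Cells are plated and held 4hr at 37 C, compounds (DMSO) are pinned in, conditioned medium is added to stimulate the pathway, and after 24hr luciferase reagent is added for 30min before luminescence is read.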

[15] = qHTS assay to identify small molecule agonists of the androgen receptor (AR) signaling pathway in the presence of an antagonist - cell viability counter screen (AID 1259379);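 also: MDA-kb2 human breast cancer cells carrying an MMTV luciferase reporter; series mostly up to about 92 µM; nearly all actives have a fitted effect of over 25% in size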
Summary of the method: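 Cytotoxicity is assessed by CellTiter-Fluor in MDA-kb2 cells carrying an MMTV-driven luciferase reporter. Cells receive 3.0uM nilutamide plus compounds at 15 concentrations and incubate 16 hr at 37C without CO2 before fluorescence reading.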

[16] = A CellTox Green Cytotoxicity Assay to monitor cytotoxicity in HEK293 cells - 16 hour (AID 1224888); also: nearly all actives have a fitted effect of over 35% in size
Summary of the method: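 Cells (HEK293, 600/well) and dye reagent are dispensed together. After 5 h at 37 C, 23 nL compound is pinned in. Plates stay at 37 C for 40 h with fluorescence read at 0h, 8h, 16h, 24h, 32h and 40h.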

[17] = molecular target: Estrogen receptor beta (Homo sapiens) (UniProt Q92731); assay: qHTS assay to identify small molecule agonists of the estrogen receptor beta (ER-beta) signaling pathway (AID 1259377; active = well fitted activation curve with a large enough effect in the signal ratio in the repeat runs, not every such curve was filed as active; the % refers to the signal ratio)
Summary of the method: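 Agonist mode cell assay in GripTite HEK293T cells expressing an ER-beta fusion that drives beta-lactamase from an Upstream Activator Sequence; 16 hr compound exposure at 37C, then 2 h LiveBLAzer B/G FRET substrate at room temperature, fluorescence read-out.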

[18] = molecular target: Estrogen receptor beta (Homo sapiens) (UniProt Q92731); assay: qHTS assay to identify small molecule antagonists of the estrogen receptor beta (ER-beta) signaling pathway (AID 1259378; active = well fitted inhibition curve with a large enough effect in the signal ratio in the repeat runs, not every such curve was filed as active; the % refers to the signal ratio; also: potency is read from the fitted curve at half-maximal effect)
Summary of the method: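 ER-beta-UAS-bla HEK293T (GripTite) cells in 2% charcoal-stripped FBS medium were preincubated 6 hr at 37C, dosed with compound, then stimulated with 1 nM E2 (final) for 16 hr; beta-lactamase reporter read by B/G FRET fluorescence after 2 hr substrate loading.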

[19] = qHTS assay to identify small molecule phospholipidosis (PLD) inducers (AID 1259344; active = well fitted curve in the direction sought with a large enough effect; an effect the other way counts as inactive or inconclusive)
Summary of the method: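 Cells (HepG2, 900 per well) attach for 4 h, receive LipidTOX Red and compound together, incubate 24 h at 37 C, are fixed 30 min with paraformaldehyde/Hoechst, then imaged at one site per well.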

Estrogen receptor beta (Homo sapiens), sequence (Q92731 whole entry, looked up, the tested form may be a part): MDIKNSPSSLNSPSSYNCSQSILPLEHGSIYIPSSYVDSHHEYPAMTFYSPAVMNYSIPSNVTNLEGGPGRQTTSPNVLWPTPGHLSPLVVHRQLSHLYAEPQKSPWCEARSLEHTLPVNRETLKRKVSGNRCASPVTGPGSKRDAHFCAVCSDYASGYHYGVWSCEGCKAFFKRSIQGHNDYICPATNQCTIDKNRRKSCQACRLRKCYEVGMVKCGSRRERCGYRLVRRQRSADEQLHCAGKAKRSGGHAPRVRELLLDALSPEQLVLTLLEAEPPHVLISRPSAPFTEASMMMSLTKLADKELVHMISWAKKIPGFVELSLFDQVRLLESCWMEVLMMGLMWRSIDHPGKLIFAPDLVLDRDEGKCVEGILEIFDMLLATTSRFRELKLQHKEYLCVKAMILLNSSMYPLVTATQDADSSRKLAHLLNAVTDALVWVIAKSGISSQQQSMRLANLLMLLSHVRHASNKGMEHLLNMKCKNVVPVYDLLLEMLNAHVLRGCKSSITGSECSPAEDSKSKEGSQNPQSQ
Estrogen receptor (Homo sapiens), sequence (P03372 whole entry, looked up): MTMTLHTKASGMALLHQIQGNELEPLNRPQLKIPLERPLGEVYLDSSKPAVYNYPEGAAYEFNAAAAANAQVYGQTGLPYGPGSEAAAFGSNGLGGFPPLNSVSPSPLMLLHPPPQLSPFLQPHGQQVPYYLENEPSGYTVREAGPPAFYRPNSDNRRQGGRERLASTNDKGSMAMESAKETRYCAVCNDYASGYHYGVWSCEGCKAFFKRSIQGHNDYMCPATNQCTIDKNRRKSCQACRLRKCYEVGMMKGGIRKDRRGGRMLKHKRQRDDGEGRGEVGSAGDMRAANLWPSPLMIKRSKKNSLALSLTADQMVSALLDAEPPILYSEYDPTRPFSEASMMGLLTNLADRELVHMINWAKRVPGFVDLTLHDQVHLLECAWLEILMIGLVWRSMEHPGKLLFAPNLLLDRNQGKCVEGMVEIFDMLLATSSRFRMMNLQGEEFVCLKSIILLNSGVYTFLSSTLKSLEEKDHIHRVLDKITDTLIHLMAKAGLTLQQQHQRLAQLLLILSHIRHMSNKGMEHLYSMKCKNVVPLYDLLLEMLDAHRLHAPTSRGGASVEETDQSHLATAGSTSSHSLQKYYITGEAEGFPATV

Structure (SMILES)	outcome [1]	Potency [2]	Potency [3]	Potency [4]	Potency [5]	Potency [6]	outcome [7]	Potency [8]	Potency [9]	outcome [10]	Potency [11]	Potency [12]	outcome [13]	Potency [14]	Potency [15]	outcome [16]	Potency [17]	Potency [18]	outcome [19]
C=CCOC(=O)c1ccccc1C(=O)OCC=C	inactive	inactive	inactive	inactive	inactive	inactive	inactive	inactive	inactive	inactive	inactive	inactive	inactive	inactive	inactive	–	–	–	–
CSCCC=O	inactive	inactive	inactive	inactive	inactive	inactive	inactive	–	inactive	inactive	–	inactive	inactive	inactive	inactive	inactive	inactive	inactive	–
c1ccc(OCCOc2ccccc2)cc1	inactive	inactive	inactive	inactive	inactive	inactive	inactive	inactive	27.3 µM (active)	inactive	inactive	inactive	inactive	inactive	inactive	–	inactive	inactive	–
COc1cc(Cc2cnc(N)nc2N)cc(OC)c1OC	inactive	inactive	inactive	inactive	inactive	inactive	inactive	inactive	inactive	inactive	–	inactive	inactive	inactive	inactive	–	inactive	inactive	inactive
O=P(OC(CCl)CCl)(OC(CCl)CCl)OC(CCl)CCl	inactive	24.4 µM (active)	–	inactive	inactive	inactive	inactive	–	inactive	inactive	–	30.5 µM (active)	inactive	inactive	inactive	inactive	inactive	54.5 µM (active)	–
CC1=CC(=O)NS(=O)(=O)O1	inactive	inactive	inactive	inactive	inactive	inactive	inactive	–	inactive	inactive	inactive	inactive	inactive	inactive	inactive	–	inactive	inactive	inactive
CC(=O)CC(=O)Nc1ccccc1	inactive	inactive	inactive	inactive	inactive	inactive	inactive	–	inactive	inactive	inactive	inactive	inactive	inactive	–	–	inactive	inactive	–
CCCCCCCCCCCCCCCO	inactive	inactive	inactive	inactive	inactive	inactive	inactive	–	inactive	inactive	–	inactive	inactive	27.5 µM (active) and inactive	inactive	inactive	inactive	–	–
CC(O)COCC(C)O (stereo unspecified)	inactive	inactive	inactive	inactive	inactive	inactive	inactive	inactive	inactive	inactive	inactive	inactive	inactive	inactive	inactive	–	–	–	–
COc1ccc(Cl)cc1C(=O)NCCc1ccc(S(=O)(=O)NC(=O)NC2CCCCC2)cc1	inactive	inactive	inactive	–	inactive	inactive	inactive	–	inactive	inactive	–	inactive	inactive	inactive	inactive	inactive	inactive	inactive	inactive
COc1ccc(NC(C)=O)cc1N	–	inactive	inactive	inactive	inactive	inactive	inactive	inactive	inactive	inactive	inactive	inactive	inactive	inactive	–	inactive	inactive	inactive	–
O=C(O)CC(C(=O)O)C(CC(=O)O)C(=O)O (stereo unspecified)	–	inactive	inactive	inactive	inactive	inactive	inactive	inactive	inactive	inactive	–	inactive	inactive	inactive	–	–	–	–	–
